# Compounds with a hit are over-represented: about 14% of the library has one in this group of screens.
# Sm TGR inh: blocks Schistosoma mansoni thioredoxin glutathione reductase. Q962Y6. purified TGR, DTNB reduction, TNB absorbance 405 nm. Potency, µM (series often up to 114 µM), for inactives: at the highest dose activity change, negative = inhibition, actives largely listed as inhibitors. 360,000 tested, 3% active. AID 485364; further: potency means the concentration at half of the fitted maximal effect; nearly all actives have a fitted effect of over 60% in size
#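 TGR 20 nM + NADPH 100 uM (dispensed conc.), cpd preinc 15 min RT; start with NADPH (500 uM addition) then DTNB (15 mM addition). Kinetic TNB absorbance, 405 nm filter. Four-parameter Hill fit across titration.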
# FBPA Giardia inh: inhibitors of Giardia lamblia fructose-1,6-bisphosphate aldolase; AID 2451; Potency, µM (top dose mostly 59.6 µM), for the others: at the top dose activity, negative = inhibition, most hits filed as inhibitors; 290,000 tested, 0.71% active; A8B2U2; purified Giardia FBPA; further: potency means the concentration at half of the fitted maximal effect; nearly all actives have a fitted effect of over 55% in size
# Target sequence (A8B2U2 whole entry, looked up): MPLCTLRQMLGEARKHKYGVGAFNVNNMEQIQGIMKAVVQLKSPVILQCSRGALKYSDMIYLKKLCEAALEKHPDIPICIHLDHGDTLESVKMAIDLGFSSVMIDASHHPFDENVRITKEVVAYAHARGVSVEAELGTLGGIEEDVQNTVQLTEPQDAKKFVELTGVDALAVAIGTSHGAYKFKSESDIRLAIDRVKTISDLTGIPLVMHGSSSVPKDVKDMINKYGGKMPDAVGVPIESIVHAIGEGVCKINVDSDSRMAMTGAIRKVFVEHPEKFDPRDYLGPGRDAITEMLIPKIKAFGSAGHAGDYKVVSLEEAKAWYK
#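 Giardia FBPA (40 nM reagent) was preincubated 10 min at RT with compound (up to 57.5 uM final), then substrate plus GAPDH/TPI/NAD/arsenate coupling system with diaphorase/resazurin was added; resorufin fluorescence (525/598 nm) was read after 20 min.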
# Pf growth 48h: P. falciparum growth inhibition at 48 hours (one generation). P. falciparum luciferase growth in erythrocytes, 48 h. AID 504832. 310,000 tested, 5.9% active. Potency, µM (series often up to 28.7 µM), inactives show at the top dose activity change, negative = inhibition, hits mostly inhibitors; further: potency means the concentration at half of the fitted maximal effect
#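 In quantitative HTS format, infected erythrocytes bearing luciferase-reporter parasites were treated for a single generation at 37 C. Luminescence after adding detection reagent served as the growth measure.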
# Pf growth 96h: P. falciparum growth inhibition at 96 hours; P. falciparum luciferase reporter growth, 96 h; Potency, µM (top dose mostly 28.7 µM), for the others: at the highest dose activity change, negative = inhibition, most hits filed as inhibitors; 320,000 tested, 6.9% active; AID 504834; further: potency means the concentration at half of the fitted maximal effect
#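 Infected RBCs, 2% Hct / 0.05% parasitemia final; luciferase-reporter P. falciparum; cpd 96 h, 37 C, 5% CO2; luciferase detection reagent; luminescence.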
# HCMV antiviral: inhibitors of human cytomegalovirus; AID 1259415; 410,000 tested, 4.5% active; HFF cells, HCMV-luciferase reporter, 72 h; active compounds read low; activity change, negative = inhibition, % at 57.5 µM; in the data active means activity change below about -60%; inconclusive means no clear call, values can overlap the other calls; inactive means above about -39%
#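 Compounds were evaluated in HFFs infected with an HCMV luciferase reporter virus (MOI 1 PFU/cell). Luciferase in lysates collected 72 h post infection served as the replication measure.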
# Starred values were filed as active, the others as inactive; u = inconclusive; x = no result given; + = active, no number; ! = not active in a repeat. Unless noted, the call rests on the fitted dose curve; in most records, active means well fitted curve in the direction sought with a large enough effect; inconclusive means small, poorly fitted or top-dose-only effect, or another doubt; inactive means no such curve, though single readings can be large; an effect the other way counts as inactive or inconclusive. On the % scale 0 is the no-effect control and ±100 the full control effect.
SMILES,Sm TGR inh,FBPA Giardia inh,Pf growth 48h,Pf growth 96h,HCMV antiviral
CCCCn1c(N)c(N(CC(C)C)C(=O)C2=NN(c3ccccc3)C(=O)CC2)c(=O)[nH]c1=O,89µM*,x,u,-11%,-3
Cc1oc(-c2ccc(Cl)cc2)nc1CS(=O)CC(=O)NC1CCCCC1 (stereo not drawn),11µM*,x,20%,-14%,-29
Cc1ccc(CSc2nnc3[nH]c(=O)cc(-c4ccccc4)n23)cc1,6%,x,x,x,27
Cc1ccc(CNC(=O)CSCc2cccc(F)c2)cc1,3%,12%,86%,0%,20
CCCCNC(=O)COC(=O)c1ccc(NS(=O)(=O)c2ccc3c(c2)OCCO3)cc1,4%,16%,x,5%,37
C#CCOCCOCCOCCNc1nc(N2CCN(C(=O)Cn3cc(CCCN=C(N)N)nn3)CC2)nc(N2CCN(C(=O)[C@H](CCCCN)n3cc(CC(C)O)nn3)CC2)n1 (stereo partly drawn),-21%,x,u,u,-1
O=C(CN(Cc1ccco1)C(=O)c1ccc([N+](=O)[O-])cc1)Nc1ccccc1C(F)(F)F,20µM*,x,u,42%,29
Cc1ccc(NC(=S)NCCc2ccccc2)c(C)c1,2%,3%,u,5%,u
CCn1c(SCC(N)=O)nnc1C(C)C,-1%,8%,13%,8.3µM*,-13
CCOP(=O)(C1=C(O)C(=O)C(C(C)(C)C)=CC1=O)c1ccccc1 (stereo not drawn),1.4µM*,u,u,u,11
COc1c2occc2c(OC(C)=O)c2c(=O)cc(C)oc12,-1%,-3%,39%,34%,-67*
C#CCOCCOCCOCCNc1nc(N2CCN(C(=O)Cn3cc(CCCN=C(N)N)nn3)CC2)nc(N2CCN(C(=O)[C@H]([C@@H](C)O)n3cc(CCCCN)nn3)CC2)n1,u,x,0%,10µM*,-1
CCCC(=O)Oc1ccccc1C1SCc2cc(C)c(C)cc2CS1,3%,-6%,17%,u,-60*
COc1ccc(C2CN=NC2C(=O)c2ccccc2)cc1 (stereo not drawn),u,0%,15µM*,9.3µM*,-64*
Cc1cc(N)c2cc(NC(=O)/C=C/c3ccccc3Cl)ccc2n1,-18%,0%,0.47µM*,0.59µM*,x
CCCN1CCCC2Cc3nc(N)ncc3CC21 (stereo not drawn),x,x,-5%,12µM*,x
CN1C(=O)CC(N2CCC(c3nc4ccccc4[nH]3)CC2)C1=O (stereo not drawn),89µM*,-23%,x,27%,4
O=C(CSc1ccccc1)NCc1ccccc1,6%,11%,83%,u,28
CC(C)CN(C(=O)C1=NN(c2ccccc2)C(=O)CC1)c1c(N)n(Cc2ccccc2)c(=O)[nH]c1=O,-24%,x,49%,43%,-28
CCCCCC(=O)Nc1ccc(N2CCOCC2)c(S(=O)(=O)Nc2ccc(OC)cc2)c1,0%,x,15µM*,u,-20
CCOc1ccc(C(=O)/C=C/c2ccc(OC)c(OC)c2)cc1,x,-12%,u,u,102
C[C@@]12CC(=O)NC1N(C(=O)c1ccccc1)C(c1ccccc1OC(=O)c1ccccc1)C2 (stereo partly drawn),-20%,0%,u,x,13
Cc1ccc(SCCNC(=S)Nc2cc(C)ccc2C)cc1,0%,-2%,x,8.3µM*,-29
O=C(O)COc1ccc(CCNS(=O)(=O)c2ccccc2)s1,x,x,2%,-4%,x
COc1ccc(C(=O)c2cc([N+](=O)[O-])ccc2N2CCOCC2)cc1,-5%,4%,-18%,50%,-99*
SMILES,Sm TGR inh,FBPA Giardia inh,Pf growth 48h,Pf growth 96h,HCMV antiviral
CCOC(=O)c1ccc(N=c2sc(C(=O)OC)cc(=O)n2CCCN2CCOCC2)cc1,-6%,-12%,u,4.7µM*!,79
Cc1ccc2c(c1)N(CCC(=O)NC(C)C)C(=O)CO2,-4%,4%,19%,x,-76*
COc1ccc(C(=O)CCS(=O)(=O)c2ccc(C)cc2)cc1,1µM*,13%,-11%,-1%,u
CCNC(=O)C1(C)CCCN(Cc2ccc(-c3ccccn3)cc2)C1 (stereo not drawn),x,x,x,x,-100*
Cc1oc(-c2cccs2)nc1CS(=O)CC(=O)NC1CCCCCC1 (stereo not drawn),18µM*,-4%,x,-19%,11
COCCn1c(SCC#N)nnc1-c1ccccc1,3%,5%,28%,x,-15
NC(=O)NC(=O)CSc1nnc(-c2ccco2)n1Cc1ccccc1,0%,5%,5%,36%,16
Cc1cccc(C(=O)NCc2ccco2)c1,45µM*,9%,12%,-33%,33
COc1ccc(/C=N/c2oc(-c3ccccc3)cc2C#N)cc1OC,u,u,-12%,22%,-103*
CCC1CN(C(=O)N2CCC(C(=O)NCCc3ccc(OC)cc3OC)CC2)c2ccccc2O1 (stereo not drawn),9%,x,u,u,-21
NC(=O)c1cccnc1Oc1ccccc1,4%,2%,-1%,18%,40
CN(C)CC/C=C1/c2ccccc2COc2ccccc21,20µM*,-1%,x,x,x
Cc1ccc(C(=O)CCS(=O)(=O)c2ccc(Br)cc2)cc1,0.4µM*,-3%,-5%,32%,32
C[C@@]12CC(=O)NC1N(C(=O)c1cccc(C(F)(F)F)c1)C(c1ccccc1OC(=O)c1cccc(C(F)(F)F)c1)C2 (stereo partly drawn),-14%,-7%,x,9.3µM*,-28
CC1(C(=O)NCc2ccc3c(c2)OCO3)CCN1C(=O)CC1CCCC1 (stereo not drawn),x,x,x,x,-26
COc1ccc(C(=O)N/C(=C/c2cccnc2)C(=O)N2CCN(C)CC2)cc1OC,1%,x,-23%,u,10
NC(=O)C1CCN(c2cc(Cl)ccc2[N+](=O)[O-])CC1,10%,5%,-5%,6%,u
CC1CCc2c(c3ccccc3n2C(=O)CCl)C1 (stereo not drawn),8.9µM*,u,9%,-28%,-13
COc1ccc(/C=C/C(=O)Nc2nc(-c3cccs3)ns2)cc1,6%,x,x,x,47
Cc1ccc(C)c(NC(=S)NCCc2ccc(F)cc2)c1,-12%,5%,13µM*,u,u
COC(=O)[C@@H]1[C@@H](CO)[C@@H]2Cn3c(ccc(Br)c3=O)[C@@H]2N1CCc1ccccc1,x,x,x,x,-33
CN(C)c1ccc(CN(C(=O)C2COc3ccccc3O2)C2CCS(=O)(=O)C2)cc1 (stereo not drawn),20µM*,-11%,u,5.2µM*,-21
CC(Cc1ccccc1Sc1ccc(O)cc1)N(C)C (stereo not drawn),0%,-5%,13µM*,x,x
COc1cc2c(cc1OC)[C@@H]1N(C)c3ccccc3[C@@]13CCN(S(=O)(=O)C(F)(F)F)C3=C2,x,x,x,x,13

# High-throughput results deposited in PubChem BioAssay by National Center for Advancing Translational Sciences (NCATS).
